HSF1 inhib: HSF1 inhibition; NIH3T3-HGL HSE-luciferase, MG132-induced, luminescence 8 h; active compounds read low; activity change, negative = inhibition, % at 7.5 µM (by protocol); actives 0.77% (n = 300,000); AID 2098;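 active = more than half of replicate wells show activity change below -50%, luminescence cut by over half; inconclusive = some wells, but at most half, below -50%; inactive = no replicate well below -50%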;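 note: luciferase reports HSF-1 transcriptional activity via heat shock element; 0% = median of DMSO wells and -100% = zero luminescence signal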
Vif inh: HIV Vif inhibition; actives 0.35% (n = 340,000); HEK293T cells, Vif self-association by quenched fluorescence, imaging, 24 h; inhibition, % at 7.49 µM; in the data active = inhibition above about 50%, passing the limit was not always enough; inconclusive = no clear call, values can overlap the other calls; inactive = below about 31%
esBAF inh: blocks esBAF chromatin remodeling in mouse ES cells. actives 2% (n = 350,000). AID 602393. Bmi1-luciferase knock-in reporter, 24 h; 100% = twice the neutral-well signal. reporter increase, % at 12.5 µM; in the data active = activation above about 40%; inconclusive = no clear call, values can overlap the other calls;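 note: 0% = median of the plate's neutral control wells and 100% = double that signal; a rise in the Bmi1 reporter signal indicates esBAF inhibition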
HSF1 activator: increases HSF-1 driven luciferase reporter signal. NIH3T3-HGL HSF-1 luciferase reporter, MG132, 8 h; 100% = twice DMSO control signal. activation, % at 9 µM. actives 1.7% (n = 300,000). AID 504408;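 active = mean replicate activation of at least 50% with a set share of replicates each reaching 50%; inconclusive = only one of those two conditions met; inactive = mean below 50% and too few replicates reaching it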;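 note: 0% = median of the neutral control wells and 100% = twice that signal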
* = called active by the depositor. Only some compounds are listed: those with a hit (about 3.4% of all), similar ones and a draw of the others.

What do the screens show for `CN(C)CC(=O)Nc1ccc2c(c1)[C@@H]1C[C@H](CC(=O)NCCN3CCCCC3)O[C@H](CO)[C@@H]1O2`?
esBAF inh: 6

Results for Cc1ccc(S(=O)(=O)N[C@H]2C=C[C@@H](CC(=O)NCCCN(C)C)O[C@H]2CO)cc1 ?
esBAF inh: 1

What do the screens show for `CC(=O)Nc1ccc(CN2CCCC(C(=O)c3cccc(C(F)(F)F)c3)C2)cc1` (configuration not stated)?
HSF1 inhib: -7; Vif inh: 3; HSF1 activator: -27

What do the screens show for `Clc1ncnc2scc(C3COc4ccccc4O3)c12` (configuration not stated)?
HSF1 inhib: 21; Vif inh: -12; esBAF inh: 3; HSF1 activator: 58*

What do the screens show for `CO[C@H]1CN(C)C(=O)c2cc(NC(=O)Nc3ccc4c(c3)OCO4)ccc2OC[C@H](C)NC[C@@H]1C`?
esBAF inh: 55*

How did COc1cc(O)oc1C=Nc1ccc(C(=O)O)cc1 do in these assays?
HSF1 inhib: -62*; Vif inh: 10; esBAF inh: 0; HSF1 activator: -64

What do the screens show for `Cc1ccccc1NC(=O)Nc1ccc2c(c1)C(=O)N(C)[C@@H]1CC[C@@H](CC(=O)O)O[C@@H]1CO2`?
esBAF inh: -3

What do the screens show for `COc1ccc(S(=O)(=O)N(C)C[C@@H]2OCCCC[C@H](C)Oc3ccc(NS(=O)(=O)c4cn(C)cn4)cc3C(=O)N([C@@H](C)CO)C[C@@H]2C)cc1`?
esBAF inh: 2

Results for C/C(CC(=O)Nc1ccc(C)c(Cl)c1)=N\NC(=O)Cc1ccccc1 ?
HSF1 inhib: 21; Vif inh: -4; esBAF inh: -3; HSF1 activator: inconclusive

Results for C[C@@H]1CN([C@H](C)CO)C(=O)c2cc(-c3cccc(C(=O)N(C)C)c3)cnc2O[C@H]1CN(C)S(=O)(=O)c1ccccc1 ?
esBAF inh: -8

Results for COc1ccc(-c2ccc(C(=O)NCc3ccccc3)c3occc23)c(C)c1 ?
Vif inh: inconclusive; esBAF inh: 50*

Results for COCCN(Cc1cc2ccc(C)c(C)c2nc1Cl)C(=O)N1CCOCC1 ?
HSF1 inhib: 18; Vif inh: -4; HSF1 activator: 55*

How did Cc1ccc(OCC(=O)N2CCc3ccccc3C2)c(Br)c1 do in these assays?
HSF1 inhib: 59; Vif inh: -6; esBAF inh: 9; HSF1 activator: 76*

How did Cc1ccc(-c2noc(CN3CCCCC3)n2)cc1 do in these assays?
HSF1 inhib: 18; Vif inh: -3; esBAF inh: 34; HSF1 activator: 30

What do the screens show for `CCC(=O)O[C@]1(C(=O)SCF)[C@H](C)C[C@H]2[C@@H]3C[C@H](F)C4=CC(=O)C=C[C@]4(C)[C@@]3(F)[C@@H](O)C[C@@]21C`?
HSF1 inhib: -53*; HSF1 activator: -62

What do the screens show for `C[C@@H]1CCCCO[C@H](CN(C)C(=O)Cc2ccccc2)[C@@H](C)CN([C@H](C)CO)C(=O)c2cc(NC(=O)c3ccncc3)ccc2O1`?
esBAF inh: -3

Results for O=C(Nc1ccccc1Cl)c1cc2ccccc2o/c1=N\O ?
HSF1 inhib: 35; Vif inh: -8; esBAF inh: 34; HSF1 activator: 72*

Results for COc1ccccc1OCc1ccc(C(=O)Nc2ccccc2)cc1 ?
Vif inh: -11; esBAF inh: 79*

How did COc1ccc(C2CC(c3cccs3)=NN2c2nc(-c3ccccc3)cs2)cc1OC (configuration not stated) do in these assays?
HSF1 inhib: 62; Vif inh: -4; esBAF inh: -1; HSF1 activator: 93*

How did Cc1ccc(NC(=O)c2cccs2)cc1NC(=O)c1cccc(F)c1 do in these assays?
HSF1 inhib: 6; Vif inh: -5; esBAF inh: 2; HSF1 activator: 58*

Results for Cc1ccnc(Nc2nc(-c3ccc(O)c(O)c3)cs2)c1 ?
HSF1 inhib: 2; Vif inh: 15; esBAF inh: 17; HSF1 activator: 33

What do the screens show for `Cc1cccc(-c2noc(CSc3ccccc3)n2)c1`?
HSF1 inhib: 14; Vif inh: -1; esBAF inh: 46*; HSF1 activator: 45

How did C[C@@H]1CN([C@H](C)CO)C(=O)Cc2cc(N(C)C)ccc2O[C@@H]1CN(C)Cc1ccc(Cl)c(Cl)c1 do in these assays?
esBAF inh: -1

Results for Cc1ccc(C#N)c(SCc2nnc(-c3ccc(Cl)cc3)o2)n1 ?
HSF1 inhib: -84*; Vif inh: 0; esBAF inh: -67; HSF1 activator: -86

How did CC(=O)Nc1ccc(NC(=O)c2sc3nc4n(c(=O)c3c2C)CCCCC4)cc1 do in these assays?
HSF1 inhib: 2; Vif inh: -17; HSF1 activator: 4

Results for O=C(CN1CCCCC1)Nc1nc(-c2ccccc2)cs1 ?
HSF1 inhib: 9; Vif inh: 0; esBAF inh: 55*; HSF1 activator: 11

What do the screens show for `Cc1ccc(C(=O)Nc2ncc(Cc3ccccc3)s2)o1`?
HSF1 inhib: 23; Vif inh: -9; esBAF inh: 4; HSF1 activator: 54*

Screening data (PubChem BioAssay)
